Measured values: PubChem BioAssay AID1159580 (chemical genetic matrix, 2015)
Hit rate of the full screen: of about 5,500 compounds, about 2,000 (36%) were called active. Not shown: some 18% with an inconclusive outcome. Cut-off read from the data, not from the text of the source: active = normalized growth mostly below about 0.91 (no sharp cut-off); inconclusive = no clear call, values can overlap the other calls; inactive = mostly above about 0.92. This is one part of the list.

Experiment: chemical genetic growth profiling, strain panel (AID 1159580);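 note: tested at 20 µM; growth read once vehicle control cultures reached saturation at 30 °C; 1 = growth at the plate median or of vehicle wells; lower values mean less growth of the strain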
Settings: S. cerevisiae deletion strains, growth OD

Measured: normalized growth

O[C@@H]1[C@H](O)CO[C@H]1O
inactive: locus YHR030C, strain SLT2, stronger effect = lower value 0.995 | locus YHR079C, strain IRE1, stronger effect = lower value 0.997 | locus YJL095W, strain BCK1, stronger effect = lower value 1.01 | locus YJR066W, strain TOR1, stronger effect = lower value 0.945 | locus YLR113W, strain HOG1, stronger effect = lower value 1 | locus YNL183C, strain NPR1, stronger effect = lower value 0.965 | locus YOR231W, strain MKK1, stronger effect = lower value 0.992 | locus YPL256C, strain CLN2, stronger effect = lower value 0.988
